Consider 86 molecules from PubChem BioAssay AID504660 (National Center for Advancing Translational Sciences (NCATS), 2011).

Structures are written as SMILES. Several values for one entry are separate records, joined by “and”; a condition that tells them apart may be missing. Identical values can stand only once. Hit rate of the full screen: of about 360,000 compounds, about 3,700 (1%) were called active. The sample as a whole holds a higher share of actives than the screen did. Values without a mark were called inactive. Cut-off read from the data, not from the text of the source: active = activation above about 30%; inactive = the rest.

In this assay the target is D(1A) dopamine receptor (Homo sapiens) (UniProt P21728). The experiment in a line: Allosteric Agonists of the Human D1 Dopamine Receptor: qHTS. Note: 0% is about no effect. The settings on record: HEK293 T-REx D1 cells, calcium flux, agonist mode; at 2 µM; hits give high values. A digest of the protocol: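 Tetracycline-induced HEK293 TREx D1 cells, force-coupled to calcium signalling, were dye-loaded with a no-wash calcium kit. Compound was pin-added after a 10 s baseline. Fluorescence was read kinetically at 1 cycle/s for 180 s, with calcium rises flagged as agonism.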
Chain of D(1A) dopamine receptor (Homo sapiens) (P21728 whole entry, looked up): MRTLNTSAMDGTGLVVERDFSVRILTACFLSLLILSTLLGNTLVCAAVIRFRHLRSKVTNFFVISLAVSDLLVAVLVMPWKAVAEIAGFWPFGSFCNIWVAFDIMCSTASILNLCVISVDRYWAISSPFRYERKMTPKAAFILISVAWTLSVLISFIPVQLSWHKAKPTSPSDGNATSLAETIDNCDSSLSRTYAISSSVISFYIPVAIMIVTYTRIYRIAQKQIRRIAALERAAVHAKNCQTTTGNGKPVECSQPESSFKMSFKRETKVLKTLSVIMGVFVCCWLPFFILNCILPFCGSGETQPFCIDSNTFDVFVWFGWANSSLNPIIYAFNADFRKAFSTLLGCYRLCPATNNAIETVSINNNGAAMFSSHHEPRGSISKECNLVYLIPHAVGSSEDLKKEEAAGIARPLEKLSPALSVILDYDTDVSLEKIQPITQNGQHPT
On the technique in general: qHTS replaces the single test concentration by a dilution series.
As to `COc1cc(NC(=O)c2cc([N+](=O)[O-])ccc2Br)ccc1NC(=O)c1ccco1`, the activation is 0.47%.
With `COc1cccc(/C=C/C(=O)OCC(=O)N2CCCc3ccccc32)c1` the figure was 9.89%; with `CN1C(=O)c2cccc3c(N)ccc(c23)C1=O`, 219% (active).
Take `Cc1onc(-c2ccccc2)c1C(=O)NNC(=S)NC(=O)c1ccc(F)cc1`: the activation is 61.1% (active).
For `CCOc1ccc(NC(=O)c2cn(C3CCCCC3)c(=O)c3c2c2ccccc2n3C)cc1`, the activation is 2.25%.
`S=C(Nc1ccc(Br)cc1)NC1CCN(Cc2ccccc2)CC1`: the activation is 39.5% (active).
With `COc1cc(NS(=O)(=O)c2cccs2)cc(OC)c1` the figure was -0.545%; with `CCn1c2ccccc2c2cc(CN3CCN(Cc4cccc(Cl)c4)CC3)ccc21`, 2.19%; with `COc1cccc(CNc2nccn(-c3ccc(OC)c(OC)c3)c2=O)c1`, 1.78%.
For `CSCCC(NC(=O)COc1ccccc1)C(=O)OCCOc1ccc(Br)cc1` (stereo unspecified) the value was 30.8% (active); for `Cc1ccc(NC(=O)c2oc3ccccc3c2NC(=O)Cc2cccs2)cc1`, 5.67%; for `CCCCN(CCCNC(=O)c1cc(Nc2ccccc2OC)nc2ccccc12)c1ccccc1`, 0.606%.
Consider `COCc1nc2ccccc2n1Cc1ccccc1Br`, for which the activation is 30.7% (active).
With `CCc1nnc(SCC(=O)Nc2cc(OC)ccc2OC)nc1CC`, the activation is 0.834%.
Take `Cc1cc(C)c(NC(=O)CSc2nc3nccnc3c(=O)n2CCc2c[nH]c3ccccc23)c(C)c1`: the activation is 2.34%.
As to `CN(C)CCCNC(=S)N1CCN(c2nc(-c3ccccc3)cs2)CC1`, the activation is 32.3% (active).
Turning to `N#C/C(=C\c1ccccc1F)c1nc2ccccc2c(=O)[nH]1`, the activation is 6.41%.
For `Cc1ccc(CN2CCC(CNC(=O)c3cnn(-c4ccccc4Cl)c3C3CCN(C(=O)OC(C)(C)C)CC3)CC2)cc1` the value was 27.5%; for `Cc1ccc(N(C)C(=O)C2CCN(S(=O)(=O)c3ccc4c(c3)CCCN4C(=O)C3CCC3)CC2)cc1`, 5.77%; for `Cc1ccccc1NC(=O)CSC1=NCCN1`, 1.9%.
Turning to `Cc1cccc2cc3c(N)c(C(=O)N4CCCc5ccccc54)sc3nc12`, the activation is 60.4% (active).
In the case of `CCOc1ccccc1C(=O)NC1(C(F)(F)F)C(=O)Nc2c1c(=O)[nH]c(=O)n2-c1ccc(F)cc1` (stereo unspecified), the activation was 0.807%.
For the molecule `CCC(=O)N1c2ccccc2CC1C(=O)N1CCN(c2cccc(OC)c2)CC1` (stereo unspecified), the activation was -0.217%.
For `Fc1ccccc1Cn1cnc(NC(=S)NCCc2ccccc2)n1`, the activation was 1.4%.
Consider `Cc1ccc2[nH]cc(CCNC(=O)C3CCCCC3)c2c1`, for which the activation is 5.96%.
With `Cc1cc(NC(=O)C2CCC(CNS(=O)(=O)c3ccc(Br)s3)CC2)ccc1Br` (stereo unspecified) the figure was 9.94%; with `CCOC(=O)c1cc2c(=O)n3ccccc3nc2n(CCCOC)c1=NC(=O)C(C)Oc1ccccc1` (stereo unspecified), -0.224%; with `CCN(CC)c1ccc2oc(=O)c(C)nc2c1`, 192% (active).
With `CCOc1ccc(C(=O)NC2CCN(C(=O)Nc3ccccc3OC)CC2)cc1` the figure was 0.137%; with `OCCn1c(-c2ccccc2)csc1=Nc1ccccc1`, 0.78%.
With `CCOC(=O)c1c(NC(=O)NC(C)(C)C)sc2c1CCN(C)C2` the figure was 3.08%.
`O=C(CNC(=O)c1ccc(Cl)c(C(F)(F)F)c1)OC(C(=O)Nc1cc(C(F)(F)F)ccc1Cl)c1ccccc1` (stereo unspecified): the activation is 15.3%.
Take `COc1ccc(NC(=O)CCN2CCN(CCO)CC2)cc1`: the activation is 1.35%.
Take `COc1ccccc1OCCC(=O)OCC(=O)NCc1ccccc1`: the activation is -0.432%.
In the case of `CCC(=O)N1CCc2cc(S(=O)(=O)NC(Cc3ccccc3)C(=O)NCc3ccccc3)ccc21` (stereo unspecified), the activation was 0.429%.
In the case of `Cc1cc(OCC(=O)Nc2ncn[nH]2)c(C)c(C)c1Br`, the activation was 1.36%.
For `O=C(CC(c1cccs1)N1Cc2ccccc2C1=O)Nc1ccc(F)c(F)c1` (stereo unspecified) the value was 10.6%; for `O=S(=O)(NC1CC1)c1ccc2c3c(cccc13)CC2`, 2.42%.
For the molecule `O=C(CCc1nc(CN2CCN(S(=O)(=O)c3ccc(Cl)cc3)CC2)no1)N1CCCCC1`, the activation was 12.7%.
Consider `O=C(COc1ccccc1)OCc1cc(=O)n2nc(-c3cccs3)sc2n1`, for which the activation was 3.1%.
Consider `Cc1ccccc1CNC(=O)C1CCCN(S(=O)(=O)N(C)c2ccc(F)cc2)C1` (stereo unspecified), for which the activation was 2.76%.
As to `CC(C)(C)c1ccc(Oc2ccc(N)cc2)cc1`, the activation is 5.93%.
With `Cc1ccc(-c2noc(CSc3nnc(-c4ccc(Cl)cc4)n3C)n2)cc1`, the activation was -2.32%.
For `CC/C(=N\NC(=S)NC(C)C)c1ccc(OC(F)F)cc1` the value was 0.526%; for `CCC(C(=O)Nc1ccc(C(C)C)cc1)c1ccccc1` (stereo unspecified), 75.7% (active); for `O=C(CCOc1ccccc1)N(Cc1cccnc1)c1nc2ccc(Cl)cc2s1`, 2.39%.
With `Cc1ccc(C(=O)N2c3ncnn3C3(CCCCC3)[C@@H]3CCCC[C@@H]32)cc1`, the activation was -0.224%.
With `NS(=O)(=O)c1ccc(NC(=O)COC(=O)c2c3c(nc4ccccc24)/C(=C\c2ccc4c(c2)OCO4)CCC3)cc1`, the activation was 59.4% (active).
For the molecule `Cn1nnnc1SCCCNCc1cccc(OCc2ccc(Cl)cc2)c1`, the activation is 74.4% (active).
For `Cc1ccc(Cl)cc1N1CCN(C(=O)c2cn(C)c3ccc(S(=O)(=O)N(C)C4CCCCC4)cc3c2=O)CC1` the value was 3.27%; for `CC1=C(c2ccc(C)cc2)S(=O)(=O)NC1=NCCCN1CCN(c2cc(C)ccc2C)CC1`, 6.19%; for `Cc1ccc(C)n1-c1nnc(N2CCC(C(=O)NCc3ccc(F)cc3)CC2)s1`, 2.04%.
As for `COc1ccc(-n2c(C)nc3c(cnn3-c3ccc(F)cc3)c2=O)cc1`, the activation was 9.13%.
`O=C(NC1CCCC1)c1cc(-c2ccccc2)on1`: the activation was 0.117%.
For `CC(=O)Oc1ccccc1C(=O)Nc1ncc([N+](=O)[O-])s1`, the activation is 32.6% (active).
With `Cc1cccc(-n2cc(CN3CCN(C(=O)c4ncn[nH]4)CC3)c(-c3cccc(F)c3)n2)c1`, the activation is 1.07%.
For `Cc1cc(Br)ccc1NC(=S)NC1CCCC1` the value was 9.12%; for `CCCOc1ccc(-c2cccc(NS(=O)(=O)c3ccccc3)c2)nn1`, -0.134%; for `Cc1cc(C)c2oc(-c3cccc(NC(=O)c4cccc(F)c4)c3C)nc2c1`, 1.24%.
With `Cc1cc(C)c(S(=O)(=O)N2CCC(C(=O)OCc3c(C)noc3C)CC2)c(C)c1`, the activation is 45.3% (active).
On to `COc1cccc(CNC(=O)CCc2nc(-c3ccc(C)cc3)no2)c1`, for which the activation is 3.85%.
For `CCc1nc2ccc(C(=O)N3CCN(c4cc(Cl)ccc4C)CC3)cc2nc1CC`, the activation is 5.95%.
Turning to `O=C(NC1CC(=O)N(c2ccc(F)cc2)C1)c1cccs1` (stereo unspecified), the activation is 1.75%.
With `Cc1ccc2nc(N3CCN(c4cccc(Cl)c4)CC3)c3nnnn3c2c1`, the activation was 0.249%.
With `Cn1nnnc1SCCCNCc1ccc(Cl)cc1` the figure was 8.22%; with `Cc1cccc(C)c1Nc1c(-c2ccccc2O)nc2ncccn12`, -0.792% and 1.73%; with `Fc1ccc(-n2ncc3c(Nc4ccc(Oc5ccccc5)cc4)ncnc32)cc1`, 0.314%.
For `Cc1ccc(NC(=O)COC(=O)CNC(=O)c2ccc(Cl)cc2Cl)cc1S(=O)(=O)N1CCOCC1` the value was 31.1% (active); for `O=C(c1ccc(F)cc1)n1c(=S)nc2ccccn21`, 2.37%; for `COCc1cc(C)nc(SCC(=O)Nc2cccc(C)c2)c1C#N`, 1.7%.
With `CCCCC(=O)NNC(=S)NC(=O)C(c1ccccc1)c1ccccc1` the figure was 179% (active); with `CCCCCn1c(=O)[nH]c2cc(C(=O)Nc3cc(C)cc(C)c3)ccc2c1=O`, 0.484%.
For the molecule `CCN(CC)c1ccc(NC(=O)CN2C(=O)c3cccnc3Oc3ccc(Cl)cc32)c(C)c1`, the activation was 1.12%.
As to `CC(=O)n1c(C=Nc2ccccc2)c(O)c2ccccc21`, the activation was 52.3% (active).
As for `CCC(C(=O)Nc1cccc(Cl)c1C)n1nc(-c2ccc(C)cc2)ccc1=O` (stereo unspecified), the activation is 1.44%.
As for `Cc1ccc(CNC(=O)Cn2c(=O)ccc3cc(S(=O)(=O)N4CCCC4)ccc32)cc1`, the activation was -0.173%.
With `Cc1oc(-c2ccccc2)nc1Cn1c(SCc2cccc(C(F)(F)F)c2)nc2cccnc21`, the activation is 3.89%.
Regarding `COc1ccc(CCNC(=O)CCCn2c(=O)c3ccccc3n(Cc3ccc(C)cc3)c2=O)cc1OC`, the activation is -2.01%.
Consider `COc1ccc(S(=O)(=O)c2c(Nc3ccc(C)cc3)sc(C(=O)c3ccc(C)cc3)c2N)cc1`, for which the activation was 56.2% (active).
Regarding `CCN(CC(=O)Nc1c(F)cccc1F)C(=O)c1ccc(S(=O)(=O)N2CCCCC2)cc1`, the activation was -0.0233%.
With `Cc1cccc(N2CCN(S(=O)(=O)c3ccc4[nH]c5c(c4c3)CCCCC5)CC2)c1C` the figure was 2.57%; with `COc1ccc(NC(=O)Cn2c(=O)cc(C)c3c(C)nn(-c4cccc(Cl)c4C)c32)cc1OC`, 0.131%.
`O=C(CCc1ccccc1)Nc1ncc([N+](=O)[O-])s1`: the activation was 30.3% (active).
On to `CC1CCN(S(=O)(=O)c2ccc3c(c2)N(CC(=O)NCc2ccccc2Cl)C(=O)CO3)CC1`, for which the activation is -2.16%.
For `N=c1c2c(-c3ccccc3)c(-c3ccccc3)n(Cc3ccccc3)c2ncn1CCCO`, the activation is 112% (active).
Take `COc1ccc(Cl)cc1S(=O)(=O)Nc1cccc(C(=O)O)c1`: the activation is 2.88%.
